Compound activity as filed in PubChem BioAssay.
The list is not random: actives were taken first. Their share in the collection is about 14%.
Lassa entry inh – inhibitors of Lassa virus binding or cell entry; 1.2% of 300,000 active; Potency, µM (titrated, usually from 37.9 µM), without a hit: top-dose activity change, negative = inhibition, most hits filed as inhibitors; AID 540256; Lassa virus pseudotype entry inhibition, cell reporter; calls by dose curve; tested in HEK293 cells; further: potency means the concentration at half of the fitted maximal effect; nearly all actives have a fitted effect of over 50% in size
HCMV antiviral – inhibitors of human cytomegalovirus; 4.5% of 410,000 active; HFF cells, HCMV-luciferase reporter, 72 h; active compounds read low; activity change, negative = inhibition, % at 57.5 µM; in the data active means activity change below about -60%; inconclusive means no clear call, values can overlap the other calls; inactive means above about -39%
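Human foreskin fibroblasts infected with luciferase-reporter HCMV at MOI 1 PFU/cell, compounds at two doses. Luciferase measured 72 h post infection; normalized to buffer-only basal and Salinomycin (10uM) controls.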
Pf growth 96h – inhibits malaria parasite growth, 96 h. P. falciparum luciferase reporter growth, 96 h. Potency, µM (titrated, usually from 28.7 µM), without a hit: at the highest dose activity change, negative = inhibition, actives largely listed as inhibitors. 6.9% of 320,000 active; further: potency means the concentration at half of the fitted maximal effect
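Two-generation exposure (96 h) targets delayed-death phenotype. Reporter parasites carrying integrated firefly luciferase, in red cells at 2% hematocrit and 0.05% parasitemia final, kept at 37 C, 5% CO2; luminescence loss indicates inhibition.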
HCV inhibitor – inhibitors of hepatitis C virus infection | AID 651820 | Potency, µM (series often up to 41.8 µM), without a hit: at the top dose activity change, negative = inhibition, usual class: inhibitors | Huh7.5.1 HCVcc-Cre infection, luciferase reporter, 44 h | 3.4% of 340,000 active; further: potency means the concentration at half of the fitted maximal effect
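Seed cells (1,000/well) for 4 h; treat with compound and infect with HCVcc-Cre, moi about 0.5. Incubate 44 h, then detect luciferase activity.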
Pf growth 48h – inhibits P. falciparum growth in the first generation, 48 h; P. falciparum luciferase growth in erythrocytes, 48 h; AID 504832; Potency, µM (highest dose often 28.7 µM), for inactives: top-dose activity change, negative = inhibition, hits mostly inhibitors; 5.9% of 310,000 active; further: potency means the concentration at half of the fitted maximal effect
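Firefly luciferase activity from engineered P. falciparum reports growth; inhibitors lower the luminescent signal. Cultures contained 2% hematocrit erythrocytes at 0.1% final parasitemia.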
Marburg entry inh – inhibitors of Marburg virus binding or cell entry. Marburg virus pseudotyped entry inhibition, cell reporter. Potency, µM (highest dose often 37.8 µM), for the others: top-dose activity change, negative = inhibition, most hits filed as inhibitors. 1.8% of 300,000 active; calls by dose curve; tested in HEK293 cells; further: potency means the concentration at half of the fitted maximal effect
Numbers without * were called inactive; ? = inconclusive; · = no result shown; [ ] = remark or other dose. Unless noted, the call rests on the fitted dose curve; in most records, active means well fitted inhibition curve with a large enough effect; inconclusive means small, poorly fitted or top-dose-only effect, or another doubt; inactive means no such curve, though single readings can be large or run the other way. On the % scale 0 is the no-effect control and ±100 the full control effect.

SMILES	Lassa entry inh	HCMV antiviral	Pf growth 96h	HCV inhibitor	Pf growth 48h	Marburg entry inh
CCN(CC)c1ccc(/C=N/NC(=O)c2cccc(S(=O)(=O)Nc3ccccc3OC)c2)cc1	·	-16.5	-0.2%	11.2µM*	?	·
Cc1ccc(S(=O)(=O)Nc2cc3c(cc2N2CCOCC2)n(C)c(=O)n3C)c(C)c1	-16.0%[46.1 µM]	14.5	·	·	·	20.1%[46.1 µM]
CCC(=O)c1ccc(OCC(O)CN(CCc2ccccc2)Cc2ccccc2)cc1 (stereo not drawn)	16.4µM*	-38.9	?	?	?	?
Nc1cc2c(cc1Cl)-c1ccc(Cl)cc1C2=O	16.5%	?	·	?	·	20.0%
NC(=O)c1cc(S(=O)(=O)NCc2ccc(Br)cc2)cs1	-28.5%[46.1 µM]	-0.6	4.4%	-1.2%	?	?
COc1ccccc1NC(=O)[C@@H]1CCCN1S(=O)(=O)c1ccc(Cl)cc1	2.0%	0.0	·	8.2%	·	?
O=C(NNC(=O)C1CCN(C(=O)Nc2ccccc2)CC1)c1ccc([N+](=O)[O-])cc1	·	15.7	0.6%	2.8%	-5.8%	·
CCCC(c1nnnn1Cc1ccc(F)cc1)N1CCN(C2CCCCC2)CC1 (stereo not drawn)	-5.9%	-12.3	-6.1%	-11.9%	?	8.91µM*
C[C@@H]1NS(=O)(=O)c2cccc(Cl)c2O[C@@H]1c1ccccc1	·	-20.0	·	·	·	·
Cc1ccc(Cl)c(OCC(=O)Nc2ccc3c(c2)OCCO3)c1	80.3%[14.3 µM]	73.3	·	10µM*	113.4%	?
O=C(COC(=O)c1ccccc1O)NCc1ccccc1Cl	·	-64.7*	·	?	·	·
O=C(O)c1ccc(N=Nc2c(O)[nH]c3ccc(Br)cc23)cc1	·	63.8	5.22µM*	8.7%	?	·
NC(CS)C(=O)O (stereo not drawn)	·	·	-8.1%	·	4.26µM*	·
COc1ccccc1CN1CCNC(=O)C1CC(=O)NCC1CCOCC1 (stereo not drawn)	3.5%	-0.8	9.28µM*	-11.8%	-0.8%	-2.9%
Cc1nn(CC(=O)NCCCN2CCCCC2)c(=O)c2cc(-c3ccccc3)nn12	·	8.7	4.15µM*	-17.2%	17.1%	·
Cc1ccc(S(=O)(=O)N2C[C@H]3C(=O)C[C@@H](c4ccccc4)N(S(=O)(=O)c4ccc(C)cc4)[C@H]3C[C@H]2c2cccs2)cc1	·	-7.0	·	·	·	·
Cc1ccc(NCc2cccn2-c2nnc(N3CCC(C(=O)NCCC(C)C)CC3)s2)cc1	·	-67.5*	·	·	·	-10.6%[46.1 µM]
CCN1CCN(c2ccc(S(=O)(=O)N3CCOCC3)cc2NC(=O)c2ccc(F)cc2Cl)CC1	-9.2%	-15.9	?	0.6%	?	?
COCCNC(=O)/C(=C/c1ccccc1Cl)c1ccccc1	?	-77.0*	74.9%	-1.4%	-3.0%	3.2%
CCOc1ccc(OCCC(=O)OCC(=O)NCCc2ccc(S(N)(=O)=O)cc2)cc1	·	-73.4*	-7.3%	7.4%	-6.0%	·
